Wnt act: activates Wnt/beta-catenin signaling in a reporter cell assay; activator, plate reader; activation, % at 9.35 µM; 300,000 compounds, 1.2% hits; in the data active means activation above about 30%, passing the limit was not always enough; inconclusive means no clear call, values can overlap the other calls;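 further: 0% = neutral control wells and 100% = positive control wells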
APOBEC3A inh: inhibitors of human APOBEC3A DNA deaminase; inhibition, % at 20 µM; 330,000 compounds, 0.41% hits; recombinant A3A, FAM/TAMRA ssDNA deamination fluorescence;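 active means at least 40% inhibition at 20 µM here, with at most 30% in a related deaminase screen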;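 further: plate controls were A3A with DMSO for no effect and wells lacking A3A enzyme for full effect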
MITF act: MITF TRPM1 promoter activation in melanoma cells; activation, % at 12.5 µM; 300,000 compounds, 0.75% hits; SK-MEL-5 TRPM1-promoter luciferase, 24 h; % of positive control, neutral wells = 0;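 active means mean activation of at least 80% with every replicate also reaching 80%; inconclusive means mean reaches 80% but some replicate falls short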;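 further: 0% = neutral control wells and 100% = parthenolide positive control wells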
esBAF inh: SWI/SNF esBAF complex inhibition | 350,000 compounds, 2% hits | reporter increase, % at 12.5 µM | AID 602393 | mouse ES cells, Bmi1-luciferase knock-in reporter, 24 h; 100% = twice the neutral-well signal; in the data active means activation above about 40%; inconclusive means no clear call, values can overlap the other calls;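 further: 0% = median of the plate's neutral control wells and 100% = double that signal; a rise in the Bmi1 reporter signal indicates esBAF inhibition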
A3G deaminase: APOBEC3G (human) deaminase inhibition. AID 493012. recombinant A3G, ssDNA deamination FAM/TAMRA fluorescence. inhibition, % at 20 µM. 330,000 compounds, 0.28% hits. Q9HC16;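 active means inhibition of at least 40% at 20 µM, with no more than 30% in the related APOBEC3A deaminase screen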;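 further: plate controls were DMSO wells with A3G for no effect and wells lacking A3G enzyme for full effect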
Target sequence (Q9HC16 whole entry, looked up): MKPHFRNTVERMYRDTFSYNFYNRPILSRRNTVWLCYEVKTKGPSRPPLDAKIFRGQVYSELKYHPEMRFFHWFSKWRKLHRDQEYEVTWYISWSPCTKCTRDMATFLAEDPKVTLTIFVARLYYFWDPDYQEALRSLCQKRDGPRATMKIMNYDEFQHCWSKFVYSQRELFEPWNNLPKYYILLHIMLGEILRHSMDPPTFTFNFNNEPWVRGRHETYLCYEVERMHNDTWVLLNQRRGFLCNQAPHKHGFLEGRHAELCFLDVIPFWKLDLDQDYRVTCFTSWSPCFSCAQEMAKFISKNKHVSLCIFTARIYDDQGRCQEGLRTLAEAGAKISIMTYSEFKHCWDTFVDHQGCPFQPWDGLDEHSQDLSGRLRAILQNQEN
PHOSPHO1 block: PHOSPHO1 (human) inhibition | recombinant PHOSPHO1, absorbance phosphatase assay | AID 1565 | Q8TCT1 | 290,000 compounds, 1.1% hits | inhibition, % at 13.3 µM; in the data active means inhibition above about 60%
The depositor's hits bear a star. Only some compounds are listed: those with a hit (about 3.6% of all), similar ones and a draw of the others.

Screening COc1cc(/C=C/C(=O)OCC(=O)NCCc2ccccc2)cc(OC)c1OC returned Wnt act 41*, APOBEC3A inh 3, MITF act 2, A3G deaminase -6 and PHOSPHO1 block 24.
For COc1ccc(-n2ncc3c(NCc4cccs4)ncnc32)cc1 the results were Wnt act 27, APOBEC3A inh -1, MITF act inconclusive, esBAF inh 107*, A3G deaminase 1 and PHOSPHO1 block -70.
Screening c1csc(Cc2nc3ccccc3[nH]2)c1 returned Wnt act 18, APOBEC3A inh -5, MITF act 27, esBAF inh 71*, A3G deaminase -7 and PHOSPHO1 block 46.
Screening CCOC(=O)N1CCN(c2ccc(C(=O)CC)cc2F)CC1 returned APOBEC3A inh -3, MITF act 32, esBAF inh -18, A3G deaminase -9 and PHOSPHO1 block 10.
CCCc1cc2c(=O)c(-c3ccccn3)coc2cc1OC was read as Wnt act 53*, APOBEC3A inh 1, MITF act 116*, esBAF inh 100*, A3G deaminase 13 and PHOSPHO1 block 15.
For CCC(=O)NC(=S)Nc1ccc(NC(=O)c2ccc(Br)o2)cc1 the results were Wnt act -3, APOBEC3A inh 0, MITF act 5, esBAF inh 69*, A3G deaminase -8 and PHOSPHO1 block 25.
For C[C@H](CO)N1C[C@H](C)[C@H](CN(C)CC2CCOCC2)Oc2ncc(C#Cc3ccncc3)cc2C1=O the results were esBAF inh -8.
`Cc1nc(-c2ccccc2Cl)sc1C(=O)/C=C/N(C)C` gave Wnt act 7, APOBEC3A inh -4, MITF act 57, esBAF inh 59*, A3G deaminase -11 and PHOSPHO1 block 20.
For COc1ccc(-c2oc3ccccc3c(=O)c2OCC(=O)O)cc1 the results were Wnt act -1, APOBEC3A inh 2, MITF act 5, esBAF inh -3, A3G deaminase -1 and PHOSPHO1 block 25.
Screening Cc1ccc(-c2nn(-c3ccccc3)cc2CO)cc1 returned Wnt act 14, APOBEC3A inh 2, MITF act 69, esBAF inh 90*, A3G deaminase -4 and PHOSPHO1 block 34.
`COC(=O)[C@]12C[C@H](CC(=O)NCc3ccccc3)C(=O)N(Cc3ccc4c(c3)OCO4)C1=C[C@H](COCc1ccccc1)O[C@@H]2C` gave Wnt act 1.
For CC(C)NC(=O)Nc1ccc2c(c1)C(=O)N([C@H](C)CO)C[C@@H](C)[C@@H](CN(C)C(=O)NC(C)C)O2 the results were esBAF inh -1.
Screening O=C(C[C@H]1CC[C@H]2[C@@H](COC[C@@H](O)CN2C(=O)Nc2ccc(Cl)c(Cl)c2)O1)NCc1ccc(Cl)c(Cl)c1 returned esBAF inh 0.
Screening FC(F)(F)c1cccc(NC(=S)NCc2ccccc2)c1 returned APOBEC3A inh -12, MITF act 3, A3G deaminase -5 and PHOSPHO1 block 31.
Screening Cc1ccc(SCc2nc(N)nc(Nc3ccccc3C)n2)cc1C returned Wnt act -2, APOBEC3A inh 0, MITF act 7, A3G deaminase -6 and PHOSPHO1 block 1.
For CCCc1cc(-c2n[nH]c(=S)n2-c2cccc(C)c2)cs1 the results were Wnt act 0, APOBEC3A inh -2, MITF act -7, esBAF inh 45*, A3G deaminase 0 and PHOSPHO1 block -117.
Screening Clc1ccsc1-c1ccnc(-n2cccc2)n1 returned Wnt act 9, APOBEC3A inh 4, MITF act -18, esBAF inh 11, A3G deaminase -1 and PHOSPHO1 block 59.
Screening CCOc1ccc2c(c1)C(=NNC(=O)c1ccncc1)c1cc(OCC)ccc1-2 returned Wnt act 49*, APOBEC3A inh -2, MITF act 3, esBAF inh 54*, A3G deaminase -6 and PHOSPHO1 block -10.
Screening COc1cccc(C(=O)Nc2ccc3c(c2)C(=O)N(C)[C@H]2CC[C@@H](CC(=O)NCc4ccccc4F)O[C@H]2CO3)c1 returned esBAF inh 7.
Screening CCCc1ccc(OCc2ccc(C(=O)N3CCSCC3)o2)cc1 returned Wnt act 12, APOBEC3A inh -1, MITF act 39, esBAF inh 47*, A3G deaminase -6 and PHOSPHO1 block 17.
For COc1ccc(OCC(=O)NNC(=S)NC(=O)c2ccc([N+](=O)[O-])cc2)cc1 the results were Wnt act 0, APOBEC3A inh -7, MITF act 4, esBAF inh -8, A3G deaminase 25 and PHOSPHO1 block -34.
Screening Cc1cc(=O)oc2cc(NC(=O)c3ccccc3Cl)ccc12 returned Wnt act inconclusive, APOBEC3A inh -5, MITF act 98*, A3G deaminase -14 and PHOSPHO1 block 32.
